# Screening data (PubChem BioAssay)
# Shown are actives, neighbours in structure and some others; about 7.3% of the full set was active somewhere.
# ELG1 genotoxic: genotoxicity induction in ELG1-luciferase HEK293T cells; Potency, µM (highest dose often 46 µM), hits mostly activators; 330,000 compounds, 1.3% hits; HEK293T ELG1-luciferase reporter, luminescence, 16 h; also: nearly all actives have a fitted effect of over 60% in size
#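 ELG1-luciferase HEK293T cells, 2,000/well; compound pinned in; 16 hr, 37 °C, 5% CO2; ONE-Glo, 30 min RT; luminescence on CCD imager.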
# uPA surface inh: blocks generation of uPA at the cell surface | cell surface uPA generation assay, qHTS | 330,000 compounds, 0.31% hits | Potency, µM (titrated, usually from 38.3 µM), usual class: inhibitors; active = well fitted inhibition curve with a large enough effect; inconclusive = small, poorly fitted or top-dose-only effect; inactive = no such curve, though single readings can be large or run the other way; tested in mouse RAW 264.7 cells; also: nearly all actives have a fitted effect of over 55% in size
# SMN2 splice up: SMN2 splice variant enhancement; HEK293 SMN2-luciferase splicing reporter, luminescence, 30-36 h; Potency, µM (series often up to 46.1 µM), actives largely listed as activators; 210,000 compounds, 2.8% hits; also: nearly all actives have a fitted effect of over 55% in size
#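 HEK293 cells carry an SMN2 minigene-luciferase reporter in which exon 7 inclusion puts luciferase in frame. Cells were seeded at 2000 cells/well, attached for 10-12 hours, then exposed to compounds for 30-36 hours at 37C before ONE-Glo luminescence.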
# FLuc counter: inhibits or activates purified firefly luciferase, miR-21 counter-screen. P08659. purified FLuc, Km substrates, luminescence inhibition. Potency, µM (highest dose often 57.5 µM), most hits filed as inhibitors. 360,000 compounds, 6.9% hits; also: nearly all actives have a fitted effect of over 55% in size
# Target sequence (P08659 whole entry, looked up): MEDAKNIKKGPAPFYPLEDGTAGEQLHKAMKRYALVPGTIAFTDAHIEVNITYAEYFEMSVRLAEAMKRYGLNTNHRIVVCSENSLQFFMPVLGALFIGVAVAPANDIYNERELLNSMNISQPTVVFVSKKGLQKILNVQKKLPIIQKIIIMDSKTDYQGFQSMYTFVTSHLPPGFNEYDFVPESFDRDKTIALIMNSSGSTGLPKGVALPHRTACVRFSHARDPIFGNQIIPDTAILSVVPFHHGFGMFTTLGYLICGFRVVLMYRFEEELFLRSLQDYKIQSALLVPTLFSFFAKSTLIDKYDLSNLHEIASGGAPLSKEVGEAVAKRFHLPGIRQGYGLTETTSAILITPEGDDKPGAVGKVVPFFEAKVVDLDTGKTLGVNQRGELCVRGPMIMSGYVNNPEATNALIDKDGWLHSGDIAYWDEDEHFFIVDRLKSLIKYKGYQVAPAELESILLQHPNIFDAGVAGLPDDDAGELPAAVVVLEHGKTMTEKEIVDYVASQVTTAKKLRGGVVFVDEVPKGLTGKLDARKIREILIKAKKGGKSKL
#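 Purified P. pyralis luciferase, 10 nM final, with Km-level 10 uM D-luciferin and 10 uM ATP in 50 mM Tris acetate pH 7.5, 10 mM Mg acetate, 0.01% Tween-20, 0.05% BSA; 6-point qHTS titration about 60 µM downward; luminescence read.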
# Rab9 prom act: activates the Rab9 promoter; Huh7 Rab9 promoter-luciferase reporter, luminescence, 24 h; Potency, µM (highest dose often 9.22 µM), hits mostly activators; 320,000 compounds, 2.8% hits; AID 485297; also: nearly all actives have a fitted effect of over 60% in size
#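 Huh7 reporter line, Rab9 promoter upstream of luciferase. Compound exposure 24 h at 37 °C in reduced-serum medium with 10% FBS. Read-out: luminescence.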
# NPC1 prom act: activators of NPC1 promoter. 320,000 compounds, 2.4% hits. Huh7 NPC1 promoter luciferase reporter, 24 h. Potency, µM (doses to about 9.22 µM), most hits filed as activators. AID 485313; also: nearly all actives have a fitted effect of over 60% in size
#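 Huh7 cells stably carrying NPC1 promoter–luciferase, plated in Opti-MEM with 10% FBS for 2 h, were exposed to compound in DMSO for 24 h at 37 °C; luciferase reagent was added for 10 min and luminescence read.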
# A number is an active result; - = inactive; ? = inconclusive; . = no result shown. Unless noted, calls follow the shape of the dose curve; as a rule, active = well fitted curve in the direction sought with a large enough effect; inconclusive = small, poorly fitted or top-dose-only effect, or another doubt; inactive = no such curve, though single readings can be large; an effect the other way counts as inactive or inconclusive.
SMILES,ELG1 genotoxic,uPA surface inh,SMN2 splice up,FLuc counter,Rab9 prom act,NPC1 prom act
COc1cc2c(cc1NC(=O)Cc1ccc(C)cc1)oc1ccccc12,-,-,8.9µM,15µM,?,-
CCCC(=O)Nc1ccc(-c2csc(N/N=C\c3ccncc3)n2)cc1,-,-,.,3µM,?,?
COc1cccc(CNC(=O)CN2C(=O)CSc3c2c(C)nn3-c2ccccc2)c1,.,.,.,-,.,.
Cc1ccc(C(=O)OC[C@H]2O[C@H](Cl)C[C@@H]2OC(=O)c2ccc(C)cc2)cc1,.,.,-,.,.,.
O=c1oc2ccccc2nc1/C=C(\O)c1ccccc1,-,2.24µM,.,?,-,-
Cc1ccc(-c2nn(-c3ccccc3)cc2CO)cc1,?,-,.,15.1µM,?,?
Clc1ccc(CSc2ccc(-c3cccs3)nn2)cc1,.,.,.,-,.,.
CCc1nnc(NC(=O)CSc2nc3c([nH]c4ccccc43)c(=O)n2-c2ccc(F)cc2)s1,.,.,.,-,.,.
CCCCSc1nnc2c(n1)OC(c1ccc(Br)s1)Nc1ccccc1-2 (configuration not stated),.,.,-,?,.,.
N#Cc1ccc(NC(=O)CCc2nc3ccccc3s2)cc1,-,-,-,-,-,-
CC(=O)Nc1ccc(NC(=O)CSc2nnc(NC(=O)c3ccc(Br)o3)s2)cc1,-,?,.,2.1µM,-,-
O=C(NC(=S)Nc1ccccc1Cl)c1ccco1,-,-,.,9.53µM,?,?
Cc1ccc2nc(SCC(=O)c3ccccc3)nc(=O)n2c1,?,-,.,10.7µM,?,2.51µM
CCCSCCCNC(=O)c1ccc2c(c1)nc1n2CCCCC1,.,.,.,15.1µM,.,.
COc1ccc(-c2nnc(SCC(=O)c3cc(C)n(Cc4cccs4)c3C)o2)cc1,-,-,-,?,-,-
C=CCNC(=S)NNC(=O)c1cc(C)nc2ccccc12,-,-,-,-,-,-
O=C(Nc1cccc(F)c1)c1ccco1,-,-,.,-,-,-
CCc1ccc(C(=O)Cn2ncc(Cl)c(Cl)c2=O)cc1,-,-,.,7.57µM,-,-
Cc1occc1C(=O)O/N=C(\N)c1ccc(Cl)cc1,?,-,.,9.53µM,3.98µM,?
CC(=O)c1ccc(NC(=O)c2cccc(NC(=O)c3ccccc3)c2)cc1,-,-,.,?,-,-
O=C(N/N=C/c1ccc(Br)s1)c1cccs1,-,-,.,15.1µM,?,?
CCOC(=O)c1noc2ncnc(Nc3cccc(OC)c3)c12,.,.,.,-,.,.
Cc1ccc(C)c(OCc2cc(C(=O)N3CCNC(=O)C3)no2)c1,-,-,.,-,-,-
Cc1ccc(C)c(NC(=O)N2CCc3cc(S(=O)(=O)N4CCC(C)CC4)ccc32)c1,.,.,-,-,.,.
CCn1c(CCNC(=O)c2cccs2)nnc1SCC(=O)Nc1ccc(Cl)cc1,-,-,-,17µM,-,-
SMILES,ELG1 genotoxic,uPA surface inh,SMN2 splice up,FLuc counter,Rab9 prom act,NPC1 prom act
COc1cccc(C(=O)Nc2nnc(-c3cccs3)s2)c1,0.82µM,-,5.62µM,1.9µM,3.16µM,?
Cc1nn(CC2CC2)c(=O)n1-c1ccccc1F,-,-,-,-,-,-
Cc1ccc2nc(SCC(=O)Nc3ccc(C#N)cc3)[nH]c2c1,.,.,-,-,.,.
Nc1c2c(=O)oc(-c3ccccc3)cc2nn1-c1ccccc1,?,-,12.6µM,4.78µM,0.708µM,?
CN(C)c1ccc(/C=N/NC(=O)C[n+]2ccccc2)cc1,.,-,.,.,.,.
CCn1c(-c2cc(Br)ccc2O)n[nH]c1=S,.,-,.,.,.,.
O=C(N/N=C/c1ccc([N+](=O)[O-])o1)c1cc(-c2cccc(Br)c2)nc2ccccc12,-,-,-,4.8µM,-,-
CN(C)/C=C1\N=C(c2ccc(Cl)cc2Cl)OC1=O,9.2µM,.,-,?,0.63µM,1.1µM
COc1ccc(-c2nnc(N(C)C(=O)C3CCCO3)s2)cc1 (configuration not stated),?,-,11µM,13µM,2µM,2.5µM
